Source: PubChem BioAssay (several laboratories)
AHR activator: activators of human aryl hydrocarbon receptor; P35869; activation, % at 5 µM; AHR-responsive luciferase reporter cells, luminescence; actives 2.5% (n = 320,000); in the data active = activation above about 47%;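 also: 0% = vehicle wells and 100% = reference agonist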
HSF1 activator: increases HSF-1 driven luciferase reporter signal | NIH3T3-HGL HSF-1 luciferase reporter, MG132, 8 h; 100% = twice DMSO control signal | activation, % at 9 µM | actives 1.7% (n = 300,000) | AID 504408;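 active = mean replicate activation of at least 50% with a set share of replicates each reaching 50%; inconclusive = only one of those two conditions met; inactive = mean below 50% and too few replicates reaching it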;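 also: 0% = median of the neutral control wells and 100% = twice that signal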
FXN GAA850 act: increases GAA850 frataxin promoter reporter activity; HEK293 lucGAA850 FXN promoter luciferase reporter, 24 h; percent of 10 µM SAHA response; activation, % at 6 µM; actives 0.56% (n = 360,000); AID 540364;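 active = activation above the average of all compounds screened plus 3 SD, cutoff fixed separately per campaign, cut at about 7.5% in these data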;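 also: 0% = DMSO wells and 100% = 10 µM SAHA wells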
DAX1 inh: inhibits human nuclear receptor DAX1; inhibition, % at 6.75 µM; AID 504766; actives 0.99% (n = 340,000); HEK293 Gal4-DAX1 luciferase reporter, luminescence;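 active = inhibition above the mean over all tested compounds plus 3 SD, cut at about 4.2% in these data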;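 also: 0% = DAX1-transfected cells with DMSO and 100% = empty-vector control cells with DMSO; inhibition shows as a rise in luminescence from relieved DAX1 repression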
Target sequence (P51843 207-470 limits assumed): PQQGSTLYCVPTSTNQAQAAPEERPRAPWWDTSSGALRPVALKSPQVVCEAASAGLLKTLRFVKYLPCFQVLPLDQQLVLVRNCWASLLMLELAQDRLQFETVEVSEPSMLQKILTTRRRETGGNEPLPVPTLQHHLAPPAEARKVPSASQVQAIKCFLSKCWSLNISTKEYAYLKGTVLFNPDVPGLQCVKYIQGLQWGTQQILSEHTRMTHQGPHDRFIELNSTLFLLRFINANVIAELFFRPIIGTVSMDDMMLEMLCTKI
HSF1 inhib: HSF1 inhibition. NIH3T3-HGL HSE-luciferase, MG132-induced, luminescence 8 h; active compounds read low. activity change, negative = inhibition, % at 7.5 µM (by protocol). actives 0.77% (n = 300,000);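 active = more than half of replicate wells show activity change below -50%, luminescence cut by over half; inconclusive = some wells, but at most half, below -50%; inactive = no replicate well below -50%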;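 also: luciferase reports HSF-1 transcriptional activity via heat shock element; 0% = median of DMSO wells and -100% = zero luminescence signal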
HSP90 refold inh: blocks HSP90-mediated luciferase refolding in reticulocyte lysate; Rabbit reticulocyte lysate, luciferase refolding luminescence, 3 h; inhibition, % at 5.6 µM; actives 0.91% (n = 290,000); AID 1789;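 active = inhibition above the screen-wide mean plus 3 SD, computed separately per campaign, cut at about 16% in these data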;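 also: 0% = DMSO wells and 100% = 60 µM geldanamycin wells; inhibitors lower the luminescence because luciferase stays unfolded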
AHR act cf: confirmation of human aryl hydrocarbon receptor activators; shares compounds with AHR activator; activation, % at 9 µM; human cells, AHR-responsive luciferase reporter, luminescence; AID 2845; actives 87% (n = 2,300); in the data active = activation above about 49%;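 also: HepG2 hepatoma cells carrying a DRE-driven firefly luciferase reporter; 0% = vehicle wells and 100% = reference agonist wells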
PXR act counter: PXR activation, counter-screen for AHR activators. shares compounds with AHR activator. cell-based PXR reporter, luciferase luminescence. activation, % at 11.6 µM. actives 88% (n = 2,300). AID 434939; in the data active = activation above about 11%;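 also: human hepatoma DPX-2 cells expressing full-length human PXR; 0% = DMSO and 100% = reference agonist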
Active calls of the source: *. A selection: hits, their analogues and other compounds. The true share with any hit is near 5.9%.

How did Cc1noc(C)c1S(=O)(=O)N(CC(=O)Nc1ccc2c(c1)OCO2)c1ccc(C(C)C)cc1 do in these assays?
AHR activator: 80*; FXN GAA850 act: 2; DAX1 inh: 3; HSP90 refold inh: 0; AHR act cf: 84*; PXR act counter: 159*

How did CCc1ccc(N2CC(C(=O)N/N=C/c3ccccc3OC)CC2=O)cc1 (stereo not given) do in these assays?
AHR activator: 5; HSF1 activator: -7; FXN GAA850 act: -1; DAX1 inh: 0; HSF1 inhib: -1; HSP90 refold inh: -6

What do the screens show for `CC(=O)NC(=S)Nc1ccc(NC(=S)NC(=O)/C=C/c2ccco2)cc1`?
AHR activator: 1; HSF1 activator: -11; FXN GAA850 act: 3; DAX1 inh: -1; HSF1 inhib: -12; HSP90 refold inh: -3

What do the screens show for `CCCn1c(NC(=S)Nc2ccccc2)nc2ccccc21`?
AHR activator: 83*; HSF1 activator: -6; FXN GAA850 act: 4; DAX1 inh: 0; HSF1 inhib: -9; HSP90 refold inh: 0; AHR act cf: 75*; PXR act counter: 11*

What do the screens show for `CCOc1ccc(NC(=O)c2ccc(NC(=O)COC(=O)Cc3ccc(OC)cc3)cc2)cc1`?
AHR activator: 9; HSF1 activator: 27; FXN GAA850 act: 4; DAX1 inh: 1; HSF1 inhib: 16; HSP90 refold inh: -2

How did Cc1ccc(NC(=O)CSc2nnnn2-c2ccc3c(c2)OCO3)cc1C do in these assays?
AHR activator: 159*; HSF1 activator: -14; FXN GAA850 act: 0; DAX1 inh: 1; HSF1 inhib: -8; HSP90 refold inh: 2; AHR act cf: 167*; PXR act counter: 226*

Results for COc1ccc(NC(=O)c2cccc3c(Br)cccc23)cc1 ?
AHR activator: 93*; HSF1 activator: -6; FXN GAA850 act: 0; DAX1 inh: -2; HSF1 inhib: -10; HSP90 refold inh: -1; AHR act cf: 121*

Results for CCC1=NN(C(=O)Cc2ccc([N+](=O)[O-])cc2)C(O)(C(F)(F)F)C1 (stereo not given) ?
AHR activator: 1; HSF1 activator: 6; FXN GAA850 act: 1; DAX1 inh: 0; HSF1 inhib: -3; HSP90 refold inh: 6

What do the screens show for `CC(NS(=O)(=O)c1ccc(Cl)cc1)C(=O)OCC(=O)c1ccc[nH]1` (stereo not given)?
AHR activator: 1; FXN GAA850 act: 1; DAX1 inh: 1

What do the screens show for `O=C(NCC1CCCCC1)c1cc(-c2cc(F)ccc2OCC2CCCO2)n[nH]1` (stereo not given)?
FXN GAA850 act: 1

How did CCn1nnnc1NC(=O)c1cc(OC)c(OC)c(OC)c1 do in these assays?
AHR activator: 128*; HSF1 activator: -4; FXN GAA850 act: -1; DAX1 inh: 1; HSF1 inhib: 1; HSP90 refold inh: 4; AHR act cf: 101*; PXR act counter: 11*

Results for CC1CCCCC1NC(=O)CSc1ccc([N+](=O)[O-])cc1 (stereo not given) ?
AHR activator: -1; HSF1 activator: -3; FXN GAA850 act: 3; DAX1 inh: -1; HSF1 inhib: 8; HSP90 refold inh: -6

Results for COc1ccc(OC)c(NC2=NC3(CCCC3)N=C(N)N2)c1 ?
AHR activator: 84*; HSF1 activator: -15; FXN GAA850 act: -3; DAX1 inh: 0; HSF1 inhib: 2; HSP90 refold inh: 1; AHR act cf: 61*; PXR act counter: 11*

How did C/C(=N\NC(=O)C(=O)Nc1cc(Cl)ccc1Cl)c1ccncc1 do in these assays?
AHR activator: 89*; HSF1 activator: 6; FXN GAA850 act: -1; DAX1 inh: -1; HSF1 inhib: -10; HSP90 refold inh: 0; AHR act cf: 1; PXR act counter: 10

What do the screens show for `CC(Nc1cc(N2CCCC2)ccc1[N+](=O)[O-])c1ccccc1` (stereo not given)?
AHR activator: 3; FXN GAA850 act: 2; DAX1 inh: 1; HSP90 refold inh: -1

How did CC1(C)Cc2c(sc(NC(=O)c3ccc(C(=O)c4ccccc4)cc3)c2C(N)=O)C(C)(C)N1 do in these assays?
AHR activator: -1; HSF1 activator: 4; FXN GAA850 act: 0; DAX1 inh: -1; HSF1 inhib: -3; HSP90 refold inh: -1

What do the screens show for `CN(C(=O)c1ccc(NC(=O)Cc2ccc(NC(=O)C3CCCN(C(=O)C4CC4)C3)cc2)cc1)C1CCCC1` (stereo not given)?
FXN GAA850 act: 0; DAX1 inh: 2

How did O=C(O)/C=C/c1ccc2ccccc2n1 do in these assays?
AHR activator: 1; HSF1 activator: -6; FXN GAA850 act: 1; DAX1 inh: 0; HSF1 inhib: -2; HSP90 refold inh: 0

What do the screens show for `CN(C)C(=S)Nc1ccc2c(c1)OCO2`?
AHR activator: 3; HSF1 activator: -9; FXN GAA850 act: 5; DAX1 inh: 0; HSF1 inhib: -1; HSP90 refold inh: 3

Results for C=CCn1c(NC(=O)c2ccc(C)cc2)nc2ccccc21 ?
AHR activator: 99*; HSF1 activator: 26; FXN GAA850 act: 4; DAX1 inh: 1; HSF1 inhib: 24; HSP90 refold inh: 1; AHR act cf: 93*; PXR act counter: 29*

How did Cc1cccc(N2CCCn3c2nc2c3c(=O)[nH]c(=O)n2C)c1 do in these assays?
AHR activator: 2; HSF1 activator: 1; FXN GAA850 act: 1; DAX1 inh: -1; HSF1 inhib: -4; HSP90 refold inh: 7

What do the screens show for `COC(=O)Nc1nnc(-c2ccccc2OC)s1`?
AHR activator: 107*; HSF1 activator: 30; FXN GAA850 act: 7; DAX1 inh: 2; HSF1 inhib: 18; HSP90 refold inh: -7; AHR act cf: 140*; PXR act counter: 17*

Results for CN(C)c1ccc(CNC(=O)C2Cc3c(-c4cccc(C(N)=O)c4)ccnc3O2)cc1 (stereo not given) ?
FXN GAA850 act: 0

How did Cn1ncc(Cl)c1C(=O)Nc1cccc(Cl)c1 do in these assays?
AHR activator: 84*; HSF1 activator: 10; FXN GAA850 act: 0; DAX1 inh: 1; HSF1 inhib: -1; HSP90 refold inh: 4; AHR act cf: 106*; PXR act counter: 23*

What do the screens show for `C[C@@H]1CN([C@@H](C)CO)C(=O)CCCn2nncc2CO[C@@H]1CN(C)C(=O)CCC(F)(F)F`?
FXN GAA850 act: -1; DAX1 inh: 1

Results for Cc1ccc(C2NC(=O)c3ccccc3N2)s1 (stereo not given) ?
AHR activator: 100*; HSF1 activator: 67*; FXN GAA850 act: 7; DAX1 inh: 2; HSF1 inhib: 46; HSP90 refold inh: 4; AHR act cf: 91*; PXR act counter: 19*
